Only some compounds are listed: those with a hit (about 11% of all), similar ones and a draw of the others.
ALDH1A1 inh = blocks purified human ALDH1A1 activity; P00352; Purified ALDH1A1, NADH fluorescence, propionaldehyde substrate; Potency, µM (highest dose often 75.3 µM), for the others: top-dose activity, negative = inhibition, actives largely listed as inhibitors; 220,000 compounds, 7.3% hits; AID 1030; active = well fitted inhibition curve with a large enough effect, not every such curve was filed as active; inconclusive = small, poorly fitted or top-dose-only effect, or another doubt; inactive = no such curve, though single readings can be large or run the other way;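 also: potency is read from the fitted curve at half-maximal effect; plate controls were no enzyme wells and a reference inhibitor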
HPGD inh = blocks human HPGD enzyme activity | 150,000 compounds, 4.3% hits | P15428 | purified HPGD, NADH fluorescence kinetic, PGE2 substrate | Potency, µM, for the others: at the highest dose activity change, negative = inhibition, usual class: inhibitors; active = well fitted inhibition curve with a large enough effect, not every such curve was filed as active; inconclusive = small, poorly fitted or top-dose-only effect, or another doubt; inactive = no such curve, though single readings can be large or run the other way; also: potency is read from the fitted curve at half-maximal effect; % is scaled to controls: 0 for no effect and ±100 for the full control effect
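NADH formation kinetics: reaction with 30 uM PGE2 and 1 mM NAD+ (final), 20 nM enzyme, Tris-HCl pH 8 with Tween 20, after 15 min compound preincubation at room temperature. Fluorescence change, last versus first of five reads.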
CBFb-RUNX1 inh = inhibitors of human CBF-beta and RUNX1 interaction. Q01196+Q13951. AlphaScreen CBFb-His/RUNX1-biotin binding, biochemical. Potency, µM (highest dose often 59.8 µM), for inactives: top-dose activity, negative = inhibition, usual class: inhibitors. 230,000 tested, under 10 active. AID 1477; also: % of control where 0% means no effect
Target sequence (Q01196 whole entry, looked up): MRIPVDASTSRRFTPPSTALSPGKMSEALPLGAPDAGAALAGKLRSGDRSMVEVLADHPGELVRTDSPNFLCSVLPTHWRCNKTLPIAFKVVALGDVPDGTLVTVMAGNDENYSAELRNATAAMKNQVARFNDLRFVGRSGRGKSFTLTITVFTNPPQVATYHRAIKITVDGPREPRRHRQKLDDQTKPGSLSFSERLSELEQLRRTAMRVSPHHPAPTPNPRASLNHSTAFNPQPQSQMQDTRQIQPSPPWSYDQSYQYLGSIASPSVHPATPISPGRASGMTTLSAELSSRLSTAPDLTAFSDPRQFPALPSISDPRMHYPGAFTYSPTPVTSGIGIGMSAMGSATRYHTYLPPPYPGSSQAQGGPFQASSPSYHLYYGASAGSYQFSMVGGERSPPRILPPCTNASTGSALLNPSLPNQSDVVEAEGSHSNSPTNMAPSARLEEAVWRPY
Target sequence (Q13951 whole entry, looked up): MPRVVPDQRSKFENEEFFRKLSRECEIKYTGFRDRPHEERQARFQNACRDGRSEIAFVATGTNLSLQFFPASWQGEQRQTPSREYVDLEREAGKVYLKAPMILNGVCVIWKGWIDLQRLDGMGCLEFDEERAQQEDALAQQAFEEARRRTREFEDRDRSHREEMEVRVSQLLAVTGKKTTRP
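Room-temperature protein-protein interaction test with 30 nM each of His-tagged CBF-beta and biotinylated RUNX1, 15 min with compound, then 90 min with nickel plus streptavidin beads. Signal read in AlphaScreen mode.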
HTT aggregate = mutant huntingtin aggregation inhibition; PC12 HttQ103-GFP aggregates, Acumen cytometry, 40 h; Potency, µM (titrated, usually from 46.1 µM), for the others: at the highest dose activity change, negative = inhibition, most hits filed as inhibitors; 220,000 compounds, 1.1% hits; also: potency is read from the fitted curve at half-maximal effect; % is scaled to controls: 0 for no effect and ±100 for the full control effect; nearly all actives have a fitted effect of over 60% in size
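PC12 cells with ecdysone-inducible HTT exon1 Q103-GFP, induced by 100 nM tebufenozide, given compounds in a concentration series. GFP aggregates (1–25 um, 6 SD above background) counted in lysates by laser-scanning cytometry, 488 nm excitation.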
PNC assembly inh = perinucleolar compartment assembly inhibition | PC3M PTB-GFP, PNC prevalence imaging, 16 h; hits give low values | 140,000 compounds, 3.1% hits | AID 2417 | activity change (PNC), negative = inhibition, % at 10 µM;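 active = readout at or below -70, meaning at least 70% loss of cells showing the perinucleolar compartment, a nuclear body marking cancer cells; inconclusive = readout between -30 and a set limit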;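 also: plate controls were DMSO wells for no effect and camptothecin positive control wells for full effect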
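Compounds are pinned in duplicate onto adhered PC3M cells stably expressing GFP-tagged PTB and incubated 16 h at 37 C. Cells are then fixed, nuclei stained with Hoechst, and PNC-positive cells counted.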
HTT ATP protect = protects HTT-Q103 PC12 cells, measured by ATP; AID 1471; PC12 HTT-Q103 induced, cytoprotection, ATP luminescence, 40 h; Potency, µM (highest dose often 56.4 µM), for inactives: cytoprotection (ATP increase), most hits filed as activators; 230,000 compounds, 0.14% hits; also: potency is read from the fitted curve at half-maximal effect; % of control where 0% means no effect; nearly all actives have a fitted effect of over 45% in size
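Huntington model: PC12 line, ecdysone-inducible HTTQ103 exon1–GFP, tebufenozide 100 nM. Test articles in a dose series. Endpoint luminescence from cellular ATP.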
An asterisk follows results filed as active; ? = inconclusive; . = not tested or not shown; [ ] = another dose, or the depositor's remark. Unless noted, calls follow the shape of the dose curve; as a rule, active = well fitted curve in the direction sought with a large enough effect; inconclusive = small, poorly fitted or top-dose-only effect, or another doubt; inactive = no such curve, though single readings can be large; an effect the other way counts as inactive or inconclusive.

SMILES | ALDH1A1 inh | HPGD inh | CBFb-RUNX1 inh | HTT aggregate | PNC assembly inh | HTT ATP protect
Cc1[nH]nc2ncc(C(=O)c3ccccc3O)cc12 | 9% | -24% | -3% | 6.3µM* | 8 | 20µM*
CC1(C(=O)Nc2nnc(SCc3ccccc3)s2)Cc2ccccc2C(=O)O1 (stereo not drawn) | ? | 28µM* | 6% | 9% | ? | 1%
Cc1ccccc1NC(=O)CSCC(=O)Nc1ccccc1C | -1% | 18µM* | 0% | 9% | -28 | -9%
CC(=O)Nc1ccc(OCC=C(Cl)Cl)cc1 | 10% | -4% | 1% | ? | -5 | -24%
O=c1[nH]ccc2c(S(=O)(=O)N3CCCNCC3)cccc12 | ? | ? | 16% | . | . | -41%
COc1ccc(CN2CN(S(=O)(=O)c3cccs3)c3nc4ccccc4nc32)cc1 | . | . | 4% | 20%[9.22 µM] | . | 10%[10 µM]
COC(=O)c1ccc(Nc2cc(C)nc3ncnn23)cc1 | -8% | . | 2% | 9% | 17 | 19%[10 µM]
CNc1ncnc2c1ncn2[C@@H]1O[C@H](COP(=O)(O)O)[C@@H](O)[C@H]1O | 3% | . | -2% | . | . | 14%
O=S(=O)(c1ccccc1)N1CCN(C2CCCCCCC2)CC1 | ? | -10% | -15% | -26% | -7 | -21%[0.074 µM]
N#CC1=C(N)SC(N)=C(C#N)C1c1ccc(C(F)(F)F)cc1 | 25µM* | -28% | 20% | -1% | -127* | 11%[10 µM]
O=C(CCc1ccccc1)NCC1OCCc2ccccc21 (stereo not drawn) | 0% | . | 17% | 15% | . | -18%
O=c1[nH]c2c(s1)C(c1ccccc1)C1C3CCC(C3)C1S2 (stereo not drawn) | 20µM* | ? | -13% | ? | ? | 37%
CCN(CC)S(=O)(=O)c1ccc(C(=O)N2CCc3ccccc32)cc1 | 5µM* | . | ? | 31% | . | .
CC(C)C(=O)NC(c1cccs1)c1cc([N+](=O)[O-])c2cccnc2c1O (stereo not drawn) | 1% | -22% | -10% | 2µM* | 7 | -49%[10 µM]
COc1cccc(CSc2nnc(CSc3nc4nc(C)cc(C)n4n3)s2)c1 | ? | 16µM* | -5% | -30% | -28 | 12%
COC(=O)[C@@]1(Cc2ccccc2)[C@H]2c3cc(C(=O)N(C)C)n(Cc4ccc(O)c(OC)c4)c3C[C@H]2CN1C(=O)c1ccccc1 | 7% | -5% | 2% | . | . | ?
COc1ccccc1CNCCCCCCNCCCCCCCCNCCCCCCNCc1ccccc1OC | 5% | 7% | -11% | . | . | -31%
O=C(O)/C=C/C(=O)Nc1ccccc1-c1ccccc1NC(=O)/C=C/C(=O)O | -7% | -16% | -17% | 0% | 35 | -3%[10 µM]
Cc1cc(/C=C/c2ccc3cc(N(C)C)ccc3[n+]2C)c(C)n1-c1ccccc1 | -9% | -13% | ? | . | . | .
COC(=O)N1CCC2(CCCN(C(=O)Nc3ccccc3)C2)CC1 | 6% | -6% | . | . | . | 17%
CC1CCCCC12NC(=S)N(c1ccccc1)N2 (stereo not drawn) | 14µM* | . | 2% | 26%[9.22 µM] | . | 21%[10 µM]
O=C(Nc1nnc(SCC(=O)N2CCCCC2)s1)c1cccs1 | ? | 14µM* | 1% | -7% | 16 | -43%[10 µM]
COc1ccc(/C=C/C(=O)OCC(=O)NCC2CCCO2)cc1 (stereo not drawn) | ? | -22% | -2% | 21% | -82* | .
COc1cccc(CNc2ncnc3cc(OC)c(OC)cc23)c1 | -5% | -9% | 4% | ? | 51 | 20%[10 µM]
CCOC(=O)c1c(C)n(C(=O)c2ccco2)c(=O)n1C(=O)c1ccco1 | 10% | 22µM* | 5% | 8% | 22 | -10%
Cc1ccc(C=Nc2ccccc2C(N)=O)cc1 | ? | ? | 5% | -4% | -113* | -51%[10 µM]
Cc1ccn(-c2cc(O)c(-n3ccc(C)n3)cc2O)n1 | ? | . | -6% | 28% | . | -21%
Cn1c(=O)c2c(nc(CN3CCN(CCO)CC3)n2CCc2ccccc2)n(C)c1=O | 28µM* | . | -2% | -17%[9.22 µM] | . | 1%[10 µM]
